From PubChem BioAssay (Tox21)
Values joined by “and” are separate entries in the source; they are usually repeats but may differ in a detail not shown here. Equal entries are not always repeated. Records with an inconclusive call do not appear. A structure can be active in one record and inactive in another. Active and inactive are the calls of the source. Unless noted, calls come from the whole dose curve; as a rule, active = well fitted curve in the direction sought with a large enough effect in the repeat runs; inconclusive = weak or mixed curves; inactive = no such curve, though single readings can be large; an effect the other way counts as inactive or inconclusive.

Experiments:
[1] = A CellTox Green Cytotoxicity Assay to monitor cytotoxicity in HEK293 cells - 32 hour (AID 1224881); note: nearly all actives have a fitted effect of over 40% in size; note: potency is the fitted concentration of half-maximal effect
Outline: (§1)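 Each value comes from one timepoint of a single continuous run in which HEK293 cells with CellTox Green were exposed to compound for up to 40 h at 37 C, dye fluorescence rising with cell death.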

[2] = A CellTox Green Cytotoxicity Assay to monitor cytotoxicity in HepG2 cells - 0 hour (AID 1224882); note: nearly all actives have a fitted effect of over 35% in size
Outline: (§2)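 Continuous culture of HepG2 cells with a membrane-impermeant DNA dye; rising fluorescence marks dead cells. Compound exposure lasted up to 40 h at 37 C, with reads every 8 h from 0 h.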

[3] = A CellTox Green Cytotoxicity Assay to monitor cytotoxicity in HepG2 cells - 32 hour (AID 1224883); note: nearly all actives have a fitted effect of over 50% in size
Outline: as §2

[4] = A CellTox Green Cytotoxicity Assay to monitor cytotoxicity in HEK293 cells - 8 hour (AID 1224884); note: nearly all actives have a fitted effect of over 35% in size
Outline: as §1

[5] = qHTS RealTime-Glo MT Cell Viability Assay in HEK293 cells - 24 hour (AID 1224886); note: nearly all actives have a fitted effect of over 50% in size; note: potency is the fitted concentration of half-maximal effect
Outline: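 HEK293 cells seeded with NanoLuc/prosubstrate reagent, rested 5 h at 37 C, then dosed and kept at 37 C up to 40 h. Nonlytic real-time luminescence from viable cells read at 0, 8, 16, 24, 32 and 40 h.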

[6] = qHTS RealTime-Glo MT Cell Viability Assay in HEK293 cells - 8 hour (AID 1224887); note: nearly all actives have a fitted effect of over 50% in size; note: potency is the fitted concentration of half-maximal effect
Outline: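 qHTS format; HEK293 cells with NanoLuc/prosubstrate reagent, 37 C/5% CO2 for 5 h pre-dosing; compounds 23 nL in DMSO; luminescence at each time point reflects viable cells.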

[7] = A CellTox Green Cytotoxicity Assay to monitor cytotoxicity in HEK293 cells - 16 hour (AID 1224888); note: nearly all actives have a fitted effect of over 35% in size
Outline: as §1

[8] = qHTS RealTime-Glo MT Cell Viability Assay in HepG2 cells - 0 hour (AID 1224889); note: nearly all actives have a fitted effect of over 50% in size
Outline: (§3)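 HepG2 cells (600/well) were dispensed with RealTime-Glo reagents, incubated 5 h at 37 °C, then treated with compounds in DMSO for up to 40 h. Nonlytic NanoLuc luminescence reflecting viable cells was read at each stated time point.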

[9] = A CellTox Green Cytotoxicity Assay to monitor cytotoxicity in HepG2 cells - 8 hour (AID 1224890); note: nearly all actives have a fitted effect of over 45% in size
Outline: as §2

[10] = qHTS assay to identify small molecule antagonists of the estrogen receptor alpha (ER-alpha) signaling pathway using the BG1 cell line in the presence of 0.1 nM 17-beta-estradiol - cell viability counter screen (AID 1259241); note: nearly all actives have a fitted effect of over 40% in size
Outline: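 CellTiter-Fluor read (30 min, 37C) on ER-alpha/ERE-luc VM7Luc4E2 cells; 22 hr compound treatment; agonist 0.1 nM E2 final; same-well multiplex.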

[11] = qHTS assay to identify small molecule antagonists of the androgen receptor (AR) signaling pathway using the MDA cell line in the presence of 0.5 nM R1881 - cell viability counter screen (AID 1259242); note: nearly all actives have a fitted effect of over 45% in size
Outline: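 Fluorescence from CellTiter-Fluor, which reports protease activity of live cells, was read 30 min after reagent addition to MDA-kb2 cells that had been incubated 16 hr with compound and 0.5 nM R1881.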

[12] = target: Androgen receptor (Homo sapiens) (UniProt P10275); experiment: qHTS assay to identify small molecule antagonists of the androgen receptor (AR) signaling pathway using the MDA cell line in the presence of 0.5 nM R1881 (AID 1259243); note: nearly all actives have a fitted effect of over 50% in size
Sequence of Androgen receptor (Homo sapiens) (P10275 whole entry, looked up): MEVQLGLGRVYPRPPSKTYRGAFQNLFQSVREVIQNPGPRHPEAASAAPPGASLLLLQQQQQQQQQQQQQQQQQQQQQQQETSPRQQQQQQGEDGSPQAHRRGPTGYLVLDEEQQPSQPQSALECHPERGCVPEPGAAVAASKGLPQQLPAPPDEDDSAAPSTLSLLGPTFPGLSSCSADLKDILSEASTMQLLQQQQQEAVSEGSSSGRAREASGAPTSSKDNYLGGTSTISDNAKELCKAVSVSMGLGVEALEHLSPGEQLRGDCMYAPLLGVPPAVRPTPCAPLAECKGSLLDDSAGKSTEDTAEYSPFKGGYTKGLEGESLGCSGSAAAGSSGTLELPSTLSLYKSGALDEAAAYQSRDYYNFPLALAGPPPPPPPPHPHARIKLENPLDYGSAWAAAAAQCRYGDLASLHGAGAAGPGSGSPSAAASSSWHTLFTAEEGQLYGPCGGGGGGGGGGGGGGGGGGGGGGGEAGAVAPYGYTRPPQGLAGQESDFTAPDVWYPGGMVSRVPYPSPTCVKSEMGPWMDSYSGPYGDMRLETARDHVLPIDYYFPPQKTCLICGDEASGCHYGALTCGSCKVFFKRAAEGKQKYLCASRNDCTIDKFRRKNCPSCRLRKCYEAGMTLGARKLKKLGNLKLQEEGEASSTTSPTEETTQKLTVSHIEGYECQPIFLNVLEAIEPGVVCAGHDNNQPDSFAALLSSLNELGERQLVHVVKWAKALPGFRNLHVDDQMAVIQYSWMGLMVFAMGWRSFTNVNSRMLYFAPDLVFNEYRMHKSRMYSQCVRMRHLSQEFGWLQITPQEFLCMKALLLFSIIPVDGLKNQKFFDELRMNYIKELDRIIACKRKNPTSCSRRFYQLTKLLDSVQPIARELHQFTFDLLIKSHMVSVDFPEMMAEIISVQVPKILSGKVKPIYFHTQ
Outline: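 Inhibition of R1881 (0.5 nM final) induced reporter signal was measured in human MDA-kb2 cells; note the MMTV promoter also responds to GR. Exposure lasted 16 hr at 37C.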

[13] = qHTS assay to identify small molecule HDAC inhibitors (AID 1259364); note: top concentration of the series differs between compounds; nearly all actives have a fitted effect of over 45% in size
Outline: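 Endogenous HDAC class I/II activity was measured in wild-type HCT-116 cells by HDAC-Glo luminescence after 2 h compound treatment.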

[14] = qHTS assay to identify small molecule HDAC inhibitors - cell viability counter screen (AID 1259365)
Outline: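 To flag cytotoxic hits, 1,500 wild-type HCT-116 cells per well, plated the day before, receive test compounds for 2hr at 37 C before CellTiter-Glo reagent and a luminescence read.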

[15] = qHTS assay to identify small molecule agonists of the sonic hedgehog signaling (Shh) pathway - cell viability counter screen (AID 1259366); note: nearly all actives have a fitted effect of over 50% in size
Outline: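 Fluorescence from CellTiter-Fluor reports live cells in this counter screen. NIH/3T3-derived Gli1-Luc reporter cells receive test compounds for 24hr at 37C; reagent goes in at 23hr.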

[16] = qHTS assay to identify small molecule antagonists of the sonic hedgehog signaling (Shh) pathway - cell viability counter screen (AID 1259367); note: nearly all actives have a fitted effect of over 55% in size
Outline: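 NIH/3T3-derived Gli1-Luc reporter cells, 2,000/well, plated 4 hr before compound addition, then stimulated with conditioned medium for 24 hr at 37C. Viability measured in the same wells by CellTiter-Fluor fluorescence, reagent added at 23 hr for 1 hr.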

[17] = qHTS assay to identify small molecule agonists of the sonic hedgehog signaling (Shh) pathway (AID 1259368; calls by dose curve;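 note: NIH/3T3-derived 3T3Gli1-Luc cells carrying a stable Gli1-driven firefly luciferase reporter; series mostly up to about 92 µM; nearly all actives have a fitted effect of over 15% in size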)
Outline: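 Luminescent signal was taken as a measure of Gli1-controlled luciferase expression in stably transfected NIH/3T3-derived cells that had been treated for 24 hr with compounds delivered in DMSO.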

[18] = target: Estrogen receptor (Homo sapiens) (UniProt P03372); experiment: qHTS assay to identify small molecule antagonists of the estrogen receptor alpha (ER-alpha) signaling pathway using the BG1 cell line in the presence of 0.1 nM 17-beta-estradiol (AID 1259244); note: nearly all actives have a fitted effect of over 50% in size; note: potency is the fitted concentration of half-maximal effect
Sequence of Estrogen receptor (Homo sapiens) (P03372 whole entry, looked up): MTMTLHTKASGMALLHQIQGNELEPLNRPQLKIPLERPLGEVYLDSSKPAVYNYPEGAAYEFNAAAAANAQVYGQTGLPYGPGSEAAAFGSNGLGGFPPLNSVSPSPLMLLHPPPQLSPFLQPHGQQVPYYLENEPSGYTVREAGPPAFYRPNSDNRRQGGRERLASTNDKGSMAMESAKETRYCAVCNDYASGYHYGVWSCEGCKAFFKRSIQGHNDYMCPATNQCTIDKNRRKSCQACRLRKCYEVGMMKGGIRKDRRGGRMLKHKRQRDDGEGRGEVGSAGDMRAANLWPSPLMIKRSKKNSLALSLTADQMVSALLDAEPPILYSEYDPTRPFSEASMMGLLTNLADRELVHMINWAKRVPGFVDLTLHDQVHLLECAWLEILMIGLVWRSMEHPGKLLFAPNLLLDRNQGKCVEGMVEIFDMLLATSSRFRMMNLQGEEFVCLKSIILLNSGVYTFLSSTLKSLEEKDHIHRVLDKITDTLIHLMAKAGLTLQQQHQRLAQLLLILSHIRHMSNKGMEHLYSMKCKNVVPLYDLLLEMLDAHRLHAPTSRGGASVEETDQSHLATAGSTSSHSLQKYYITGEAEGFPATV
Outline: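 Quantitative high-throughput screen in VM7Luc4E2 cells: compound plus 0.1 nM E2 (final), 22 h, 37C, 5% CO2; ONE-Glo added, 30 min room temperature, luminescence measured.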

[19] = qHTS assay to identify small molecule phospholipidosis (PLD) inducers (AID 1259344; active = well fitted curve in the direction sought with a large enough effect; an effect the other way counts as inactive or inconclusive)
Outline: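 HepG2 cells, 900/well, treated with compound plus LipidTOX Red for 24 h at 37 C; amiodarone positive and DMSO negative controls. Fixed with paraformaldehyde/Hoechst, then high-content imaging scored LipidTOX pit count and integrated intensity per well and per cell.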

[20] = qHTS RealTime-Glo MT Cell Viability Assay in HepG2 cells - 16 hour (AID 1224885); note: nearly all actives have a fitted effect of over 50% in size
Outline: as §3

Measured: Potency

CC(C)CC(=O)CC(C)CC(C)C (stereo not drawn)
inactive and 19.5 µM (active): [5]
not listed: [18] | [19] | [20]
inactive: all other assays above

Cc1ccc(C(C)C)c(O)c1
not listed: [12] | [20]
inactive: all other assays above

O=C(O)c1ccc(S(=O)(=O)N(Cl)Cl)cc1
38.8 µM (active) and inactive: [18]
49.3 µM (active) and inactive: [5] | [6]
not listed: [3] | [12]
inactive: all other assays above

CC1(C)OC[C@@H]2O[C@@]3(C(=O)O)OC(C)(C)O[C@H]3[C@@H]2O1
not listed: [9] | [12] | [18] | [20]
inactive: all other assays above

Cc1ccc2ncccc2c1
not listed: [12] | [19] | [20]
inactive: all other assays above

NC(=S)NNC(N)=S
not listed: [9] | [12] | [18] | [19] | [20]
inactive: all other assays above

CC(C)(Oc1ccc(CCNC(=O)c2ccc(Cl)cc2)cc1)C(=O)O
not listed: [3] | [12]
inactive: all other assays above

CC1(C)NC(=O)NC1=O
not listed: [12] | [19] | [20]
inactive: all other assays above

CCOC(=O)c1ccc(N)cc1
not listed: [9] | [12] | [18] | [20]
inactive: all other assays above

CN(C)c1ccc(Cc2ccc(N(C)C)cc2)cc1
active: [5] 22 µM and 21.9 µM
not listed: [6] | [12] | [18] | [19] | [20]
inactive: all other assays above

CC(C)c1cccc(C(C)C)c1
not listed: [3] | [12] | [19]
inactive: all other assays above

CCCOC(=O)c1ccccc1
not listed: [3] | [9] | [12] | [18] | [20]
inactive: all other assays above

C[C@]12CC[C@@H]3c4ccc(O)cc4CC[C@H]3[C@@H]1C[C@@H](O)[C@@H]2O
not listed: [3] | [12] | [18]
inactive: all other assays above

CCCCCCCCCCO
39 µM (active) and inactive: [1]
not listed: [3] | [7] | [12] | [19] | [20]
inactive: all other assays above

C=CCc1ccc(OC)c(OC)c1
not listed: [3] | [12] | [18] | [19]
inactive: all other assays above

C=CC(=O)OCCC(=O)O
not listed: [3] | [12] | [19] | [20]
inactive: all other assays above

CC(O)CC(C)(C)O (stereo not drawn)
not listed: [3] | [9] | [12] | [18] | [19]
inactive: all other assays above
